# Screens from PubChem BioAssay.
# GLP1R ag = agonists of human GLP-1 receptor; P43220; HEK293 GLP-1R CRE-luciferase, luminescence, 4-6 h; cells express a hypersensitive GLP-1R form; Potency, µM (titrated, usually from 45.6 µM), without a hit: at the highest dose activation, actives largely listed as activators; 380,000 tested, 0.007% active; AID 624172; also: % of control where 0% means no effect
# GLP1R cytotox = cytotoxic in the GLP-1 receptor inverse agonist counter-screen. Potency, µM (titrated, usually from 38.3 µM), for inactives: at the highest dose activity change, negative = inhibition, usual class: inhibitors. HEK293 cAMP-luciferase reporter cells, luminescence, 24 h. AID 624418. 410,000 tested, 0.13% active;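 also: loss of luciferase light is scored as toxicity; % is scaled to controls: 0 for no effect and ±100 for the full control effect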
#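 To flag toxic compounds, the library was rerun on cells for 24 hr at 37 deg C and 5% CO2. Viability-linked luminescence was captured 12 min after adding luciferase detection reagent.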
# GLP-1R inv ag = inverse agonists of human GLP-1 receptor; P43220; HEK293 GLP-1R CRE-luciferase, luminescence, 24 h; GLP-1R form is constitutively active; Potency, µM (highest dose often 38.3 µM), for the others: top-dose activity change, negative = inhibition, usual class: inhibitors; 410,000 tested, 1.6% active; AID 624417; also: % is scaled to controls: 0 for no effect and ±100 for the full control effect; nearly all actives have a fitted effect of over 55% in size
#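 Constitutively active GLP-1R drives a cAMP-responsive luciferase in stably transfected HEK293 cells; test compounds are added after overnight (12 h) attachment and left 24 hr, and signal loss in luminescence marks inhibition.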
# PTHR1 agonist = activates the human parathyroid hormone receptor PTHR1 | Q03431 | HEK293 GP2 PTHR1 cells, GloSensor cAMP luminescence, 1 h | Potency, µM (highest dose often 115 µM), for inactives: top-dose activation, hits mostly activators | 410,000 tested, 0.075% active | AID 743266; also: nearly all actives have a fitted effect of over 55% in size
# Target sequence (Q03431 whole entry, looked up): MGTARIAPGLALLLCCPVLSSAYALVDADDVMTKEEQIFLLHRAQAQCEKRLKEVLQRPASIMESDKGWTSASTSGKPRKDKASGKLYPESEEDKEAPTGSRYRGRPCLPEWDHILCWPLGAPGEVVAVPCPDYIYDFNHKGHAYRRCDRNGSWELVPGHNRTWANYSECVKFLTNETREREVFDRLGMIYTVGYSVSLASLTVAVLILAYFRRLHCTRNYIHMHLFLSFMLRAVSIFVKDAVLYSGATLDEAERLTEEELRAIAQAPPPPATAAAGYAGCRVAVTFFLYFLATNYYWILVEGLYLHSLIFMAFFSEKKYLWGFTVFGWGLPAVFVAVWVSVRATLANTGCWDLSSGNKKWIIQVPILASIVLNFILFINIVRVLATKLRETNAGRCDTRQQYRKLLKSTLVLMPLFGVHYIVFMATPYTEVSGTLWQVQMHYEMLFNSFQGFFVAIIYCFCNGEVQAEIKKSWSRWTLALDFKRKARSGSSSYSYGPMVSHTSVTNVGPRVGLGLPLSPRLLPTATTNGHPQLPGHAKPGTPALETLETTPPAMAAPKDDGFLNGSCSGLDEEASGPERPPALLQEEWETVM
#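 HEK-293-derived GP2 cells expressing PTHR1 and a GloSensor cAMP reporter, 3,000/well, plated overnight, given luciferin plus IBMX (each 0.5 mM as added) for 1 h at 37 °C, then compound for 1 h at 37 °C. Luminescence was read after 15 min at room temperature.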
# * marks the source's active call; other numbers are inactive results; i = inactive; ? = inconclusive; · = no result shown; [ ] = remark or other dose. Most compounds without a hit are left out; they make up all but 1.7% or so of the library. Calls follow the shape of the dose curve; as a rule, active = well fitted curve in the direction sought with a large enough effect; inconclusive = small, poorly fitted or top-dose-only effect, or another doubt; inactive = no such curve, though single readings can be large; an effect the other way counts as inactive or inconclusive. Potency is read from the fitted curve at half-maximal effect.
SMILES,GLP1R ag,GLP1R cytotox,GLP-1R inv ag,PTHR1 agonist
O=C(Nc1ccccn1)c1onc2c1CCCC2,-32.2%,19.8%,2.51µM*,-26.1%
CCNC(=O)c1ccc2c(c1)nc1n2CCCCC1,·,-7.4%,-8.3%,-2.7%
[O-]/C(=C(\C(=S)Nc1ccc(SC(F)F)cc1)[n+]1ccccc1)c1ccc(Cl)cc1Cl,5.0%,-18.4%,1.12µM*,-27.4%
O=C(/C=C/c1ccccc1)CC(O)(c1ccccc1)C(F)(F)C(F)F (stereo unspecified),-22.2%,6.0%,?,-27.6%
Clc1ccccc1-c1nnc(COc2ccccc2)o1,·,1.9%,0.0%,i
CN1CCN(c2ccccc2NC(=O)c2ccc(OCc3ccccc3)cc2)CC1,13.2%,?,11.2µM*,-13.2%
CCCN(CCC)C(=O)c1oc2ccccc2c1NC(=O)Cc1cccc(OC)c1,11.3%,-6.1%,7.94µM*,-8.9%
COc1ccccc1C(=O)Nc1ccc(N2CCN(Cc3ccccc3)CC2)cc1,-2.2%,-7.4%,11.2µM*,-7.4%[57.5 µM]
O=C(CSc1nc2c([nH]c3ccccc32)c(=O)n1-c1ccc(Cl)cc1)NCC1CCCO1 (stereo unspecified),1.9%,-11.6%,5.5%,i
CN(C)CC/C=C1\c2ccccc2COc2ccccc21,-1.1%,-10.1%,10µM*,-21.2%
C/C(=N\NC(N)=S)c1ccc(Cl)s1,10.7%,?,3.16µM*,i
Cc1ccc2[nH]c3c(c2c1)CN(C(=O)CN1CC(C)OC(C)C1)CC3 (stereo unspecified),6.3%,58.1%,-29.2%,i
CCOC(=O)/C(=N\Nc1ccc(Br)cc1)N1CCN(c2ccccc2OC)CC1,0.9%,?,2.24µM*,i
COc1ccc(-c2oc3ccccc3c(=O)c2OC(C)=O)cc1,-12.0%,5.0%[0.307 µM],4.8%[0.307 µM],i
CCOc1ccc(NC(=O)c2nc(S(=O)(=O)Cc3ccccc3F)ncc2Cl)cc1,·,?,11.2µM*,-1.5%
CCOc1ccccc1CNC(=O)CCCN1C(=O)COc2ccc(C)cc21,·,5.7%,-30.3%,i
CCOc1ccc(C(c2c(O)cc(C)n(CCOC)c2=O)N2CCN(c3ccc(F)cc3)CC2)cc1 (stereo unspecified),·,6.6%,7.0%,0.1%
CCN(Cc1ccccc1)Cc1c(O)ccc2c(=O)c(-c3ccc(Cl)cc3)coc12,·,-5.4%,4.8%,i
O=C(NCCn1cc(SCc2ccccc2Cl)c2ccccc21)c1cccs1,-5.2%,-3.2%,?,-28.1%
Cc1cc(NC(=O)Nc2nnc(N3CCCCC3)s2)ccc1Br,·,-1.5%,3.6%,i
CCc1nnc(NC(=O)c2ccc3ccccc3n2)s1,-1.8%,?,7.94µM*,-77.5%
CCc1ccc(N(C(=O)c2ccco2)C(C(=O)NC2CCCC2)c2ccco2)cc1 (stereo unspecified),-3.4%,-19.8%,10µM*,i
CCn1ncc(CN2CCCC(C(=O)Nc3cccc(-c4cc5ccccc5[nH]4)c3)C2)c1C (stereo unspecified),1.6%,?,3.55µM*,-30.6%
CCCCn1c(CNC(=O)C23CC4CC(CC(C4)C2)C3)nnc1SC(C)CC (stereo unspecified),2.4%,-14.7%,3.55µM*,i
CCCOc1ccc(C(=O)N2CCN(Cc3ccc4c(c3)OCO4)CC2)cc1,0.8%,-1.7%,7.94µM*,-31.5%
SMILES,GLP1R ag,GLP1R cytotox,GLP-1R inv ag,PTHR1 agonist
Nc1nc(Cl)nc2c1ncn2C1CC(O)C(CO)O1 (stereo unspecified),19.1%,-4.8%,5.62µM*,15.5%
COc1ccc(N(Cc2ccccc2)C(=O)c2nc(S(C)(=O)=O)ncc2Cl)cc1,·,?,10µM*,-26.0%
CC(=O)NNC(=O)c1[nH]c2ccc(Cl)cc2c1-c1ccccc1,0.9%,-8.9%,?,i
CCc1ccccc1NC(=O)CSc1nc2c(c(=O)[nH]1)CN(Cc1ccccc1OC)CC2,·,-8.8%,-3.5%,i
C=Cc1ccc(CSc2nc(-c3ccc(C)cc3)nc3c2Cc2c(CO)cnc(C)c2O3)cc1,·,3.3%,-8.6%,i
COc1ccc(C)cc1NC(=O)c1ccc(=O)n(Cc2ccccc2)c1,·,3.4%,12.0%,-7.8%
Cc1cc(C)cc(C(O)c2ncc(-c3ccc(Cl)cc3)[nH]2)c1 (stereo unspecified),5.7%,-0.1%,12.6µM*,-35.1%
O=C(N/N=C/c1ccc(N2CCOCC2)s1)c1ccccc1Br,5.8%,14.5%,66.2%,i
